In ChEMBL document CHEMBL3988442, “University of Dundee, Small-Polar-MMV Screening Library” (2021):
About 13,000 (27%) of roughly 48,000 compounds showed an effect of 50% or more. The list shows a part of the results.

The molecules below were run on Wolbachia pipientis (assay: Anti-Wolbachia Cell-Based Screen). Details: 5 µM.
Assay type: functional
Set-up: scale not given: in the data most compounds retested in dose-response had high values

Row | SMILES | Percent Effect
1 | Cc1cnn(C2CN(Cc3noc(C4CC4)n3)C2)c1 | -0.9556%
2 | CSc1cccc(NC(=O)N2CCCC(CNC(=O)c3ccco3)C2)c1 (stereo not given) | -2.877%
3 | Cc1ccc(N(CCC#N)C(=O)CCc2cccnc2)cc1C | 98.05%
4 | CN1CCC(C2CCN(Cc3cccc(-n4cccn4)c3)CC2)C1 (stereo not given) | -5.048%
5 | CC(C)CN1CCC(c2nnc(CN3CCCC3)n2C2CC2)CC1 | 11.32%
6 | Cn1cc(CN2CCOC3(CCCN(C(=O)c4ccco4)C3)C2)cn1.O=C(O)C(F)(F)F (stereo not given) | -10.52%
7 | CN(C(=O)CC1=CCCCC1)C1CCCN(C2Cc3ccccc3C2)C1 (stereo not given) | -26.45%
8 | CCCC(C#N)NC(=O)CCCOc1cccc(F)c1 (stereo not given) | -0.6223%
9 | COc1ccc(C2(C(=O)N3CC(c4cccnc4)C3)CC2(C)C)cc1 (stereo not given) | -12.52%
10 | CC(C(=O)Nc1ccnn1C(C)C)N1CCCN(c2nccs2)CC1 (stereo not given) | 10.48%
11 | Cc1noc(C)c1CCCNC(=O)C1CCN(C(C)C)CC1 | 1.059%
12 | CCOCc1ccccc1NC(=O)NC1CCN(CC(F)(F)F)C1 (stereo not given) | 4.433%
13 | COc1ccc(OC2CCN(C(=O)C3CCCN(C)C3)CC2)cc1 (stereo not given) | 0.8407%
14 | CC(=O)N1CCC(c2nnc3ccc(C(=O)NCCN(C)C)cn23)C1 (stereo not given) | -5.924%
15 | Cc1nc2c(s1)C(N(C)C(=O)NCCCC(C)(C)CO)CCC2 (stereo not given) | -8.844%
16 | CCOCCNC(=O)Nc1ccc(OCc2noc(C3CC3)n2)cc1 | -0.9885%
17 | CCCc1n[nH]c(C2CN(C(=O)c3cc(C4CC4)on3)CCO2)n1 (stereo not given) | 114.4%
18 | Cc1nc2sccn2c1CNC1(c2ccccc2F)CCCC1.O=C(O)CC(O)(CC(=O)O)C(=O)O | 86.58%
19 | CCCOc1cccc(C(=O)N2CCCC(n3cncn3)C2)c1 (stereo not given) | 99.87%
20 | Cc1nc2c(cc1C(=O)O)CCN(Cc1ccsc1)CC2.O=C(O)C(F)(F)F.O=C(O)C(F)(F)F | 107%
21 | Cn1nnnc1SCCNC(=O)C1CCN(C(=O)C2CCCC2)CC1 | 4.852%
22 | CS(=O)(=O)CCCSCc1ccc(Br)c(F)c1 | -6.245%

Row | SMILES | Percent Effect
23 | O=C(NCCOc1ccccc1)c1ccc2c(c1)C(=O)NC2=O | -4.876%
24 | Cc1nc(C2CCCN2C(=O)CCn2cncn2)no1 (stereo not given) | 102.5%
25 | Cc1cc(NCc2cn(C)nc2-c2cccnc2)n(C)n1 | 80.93%
26 | Cc1nc2ccc(C(=O)N(CCC#N)CCC#N)cc2nc1C | -2.079%
27 | CCCn1c(SCC(N)=O)nnc1-c1csc2c1CCCC2 | 99.65%
28 | CCOC(=O)N1CCN(C(=O)C(C)n2ccnc2C(C)C)CC1 (stereo not given) | -18.05%
29 | CC(C)(CO)Nc1cc(-c2cn[nH]c2)ncn1.Cl | 116.8%
30 | COc1ccc2[nH]nc(CN3CCC(C(=O)N4CCCCC4)CC3)c2c1 | -39.46%
31 | CCc1ccc(C(=O)N2CCCC2c2c(C)nn(C)c2OC)o1 (stereo not given) | 54.64%
32 | CN(CC1(O)CCCCC1)C1CCCN(Cc2noc(C3CC3)n2)C1 (stereo not given) | 0.01553%
33 | CC(C)N1CCC(Cc2cncc(-c3ccccc3C(=O)O)n2)C1 (stereo not given) | 128.5%
34 | COC(=O)c1sc(C(NC(=O)c2ccccc2)C2CC2)nc1C (stereo not given) | -18.8%
35 | CNC(=O)c1cccc(NC(=O)NCc2ccc(SC)cc2)c1C | -19.71%
36 | Cc1noc(C2CN(S(C)(=O)=O)Cc3ccnn3C2)n1 (stereo not given) | -9.743%
37 | Cc1cn2nc(N3CCCC3C(=O)N3CCSCC3)sc2n1 (stereo not given) | -34.07%
38 | CCN(CC)c1ncc2c(O)nc(C3CCNCC3)cc2n1 | 97.4%
39 | Cc1cc(C(=O)N2CCc3c(ncn3CCc3ccccc3)C2)on1 | 8.742%
40 | COCCN(CCc1ccccc1)Cc1nc2c(cnn2C)c(=O)[nH]1 | 10.98%
41 | CS(=O)(=O)NC(=O)CCc1cccc(OC2CCCC2)c1 | 2.726%
42 | COCCCNC(=O)c1ccccc1S(C)(=O)=O | 133.8%
43 | CC(C)c1noc(Cn2ncn3cccc3c2=O)n1 | -11.32%
44 | CN1CCOC[C@H]1c1nc(-c2cccc(F)c2)c[nH]1 | 6.119%

Row | SMILES | Percent Effect
45 | CC(C)c1n[nH]c(C2CN(Cc3ncc[nH]3)CCO2)n1 (stereo not given) | -3.355%
46 | COCCn1ccc2c(cnc3nc(SC)nn32)c1=O | 167%
47 | Cc1csc(C(=O)NCCn2nc(-n3cncn3)ccc2=O)c1 | 104.4%
48 | CCN(CC)S(=O)(=O)NCc1ccc(-c2ccc(C(N)=O)c(C)n2)cc1 | 82.68%
49 | Cn1ccnc1-c1cccc(NC(=O)NCCN2CCOCC2)c1 | 1.066%
50 | CC(COCC(F)(F)F)NC(=O)c1ccc(-c2ccco2)[nH]c1=O (stereo not given) | -22%
51 | CNC(C(=O)OC)c1cc(F)ccc1F.Cl (stereo not given) | 100.3%
52 | CCCc1nnc(NC(=O)N2CCCC2c2ccncc2)s1 (stereo not given) | 3.484%
53 | Cc1nn2cccnc2c1C(=O)NCc1ccnc(OCC2CC2)c1 | 2.843%
54 | CN(Cc1cncnc1)Cc1cn2c(n1)CN(C1CCOC1)CC2.O=C(O)C(F)(F)F.O=C(O)C(F)(F)F (stereo not given) | -14.81%
55 | CN(CC1CCCCO1)c1nc(-c2cccnc2)nc2c1CCNC2 (stereo not given) | -24.82%
56 | CC(C)c1nc(C2CCCN2c2cnc3cc(F)c(F)cc3n2)no1 (stereo not given) | 4.6%
57 | CCc1nnc2n1CCN(CCS(=O)(=O)c1ccccc1)C2 | 5.511%
58 | CN(Cc1ccccc1OC(F)(F)F)C(=O)C1CCCN(C(N)=O)C1 (stereo not given) | 15.24%
59 | O=C(NCC1(Sc2ccccc2)CC1)c1ccc(=O)[nH]n1 | 98.28%
60 | NC(=O)CSc1nnc2[nH]c(=O)c3c(n12)CCCC3 | 2.529%
61 | CCCN(CCC)S(=O)(=O)NCCc1cc(C)ccc1OC | -23%
62 | CN1CCN(C(=O)c2cccs2)Cc2ccccc21 | -12.17%
63 | COCc1c(C(=O)N2CCCC(C(=O)c3nccn3C)C2)noc1C (stereo not given) | -5.481%
64 | O=C(CCc1ccc(-n2cnnn2)cc1)Nc1nncs1 | 117.3%
65 | Cc1nn(C)c(C)c1C1CCCN1C(=O)c1ccc2c(c1)OCCO2 (stereo not given) | 107.2%
66 | O=C(c1cccs1)N1CCC2(CC1)CC(Oc1ccccc1)CO2 (stereo not given) | 6.178%

Row | SMILES | Percent Effect
67 | Cc1ccc2nc(CN3CCN(C4CCCC4)C(=O)C3)cc(O)c2c1 | 1.578%
68 | CC1CCCCN1C(=O)c1ccc2c(c1)OCCCO2 (stereo not given) | -1.264%
69 | COc1ccc(Cn2c(=O)n(C)c(=O)c3sccc32)cc1 | 5.606%
70 | Cn1cc(CN2CCC(F)(F)C3(CCN(c4ncccn4)C3)C2)cn1.O=C(O)C(F)(F)F.O=C(O)C(F)(F)F (stereo not given) | 111.9%
71 | CC(=O)c1cccc(NC(=O)NCCc2nnc[nH]2)c1 | -18%
72 | CCN(CC)Cc1cc(C(=O)N2CCCC(CC)(C(=O)O)C2)c(C)o1 (stereo not given) | 1.255%
73 | CO[C@H]1CCN(c2nnc(C)s2)C[C@@H]1Cc1ccccc1.O=C(O)C(F)(F)F | 94.02%
74 | COc1cc(F)ccc1N(C)Cc1cccnc1 | -2.533%
75 | CCn1ccnc1CN1CCC(=O)N(CC2CC2)C(C(C)C)C1 (stereo not given) | -13.21%
76 | COCCc1ncc(CN2C[C@@H](C(=O)O)[C@H](C(C)C)C2)cn1 | -10.49%
77 | CC(NCCN1CCN(C(=O)C2CCCC2)CC1)c1nccs1 (stereo not given) | 4.028%
78 | COC(CNC(=O)c1ccoc1)c1cccc(Cl)c1 (stereo not given) | -9.296%
79 | CCCc1nc(C)cc(N2CCC3(CCC(=O)N(CC4CC4)C3)CC2)n1 | 5.96%
80 | COc1ccc([C@@H]2CN(c3cnccn3)C[C@H]2N(C)C)cc1 | 6.916%
81 | Cc1nnnn1-c1ccc(CC(=O)N2CCOCC(O)C2)cc1 (stereo not given) | -21.98%
82 | Cc1cc(N2CCCN(CCc3ccccc3)CC2)ccn1 | 5.317%
83 | CCn1cc(CNc2ccc(N(C)CCOC)cn2)cn1 | 3.344%
84 | CC(=O)N1CC[C@H]2OCC[C@@]2(C(=O)NCc2cnc(C)cn2)C1 | 98.12%
85 | Cl.Cn1cc(CN2CCN(CC3(c4ccccc4)CC3)CC2)cn1 | 82.02%
86 | Cn1cnc(-c2ccc(F)cc2)c1NC(=O)CCNC(=O)C(C)(C)C | -6.706%
87 | COCC(=O)Nc1cc(S(=O)(=O)C(F)(F)F)ccc1OC | 4.656%
88 | COc1ccccc1OCC(=O)NS(=O)(=O)c1cc(F)ccc1F | -8.021%

Row | SMILES | Percent Effect
89 | Cc1nc2cc(C(=O)N(CCC#N)CC3CCCO3)ccc2[nH]1 (stereo not given) | 103.2%
90 | CC(=O)c1cc(CC(=O)NCc2cccc(F)c2F)cs1 | -6.344%
91 | O=C(O)C(F)(F)F.c1ccc(Cn2cc3c(n2)C(COCC2CC2)OCC3)nc1 (stereo not given) | -17.74%
92 | N#CCCN(CCC#N)C(=O)c1cccc(N2CCNC2=O)c1 | -11.85%
93 | COc1ccc2c(c1)OCC(CNC(=O)CCc1c(C)n[nH]c1C)C2 (stereo not given) | 2.391%
94 | Cc1noc(C)c1CN(C)c1ncnc2ccccc12 | 85.55%
95 | N[C@H]1CN(C(=O)CCc2ccccn2)C[C@@H]1c1ccccc1 | 8.322%
96 | Cn1c(SCC(N)=O)nnc1-c1csc2c1CCCC2 | 119.7%
97 | Cc1noc(C)c1CN1CCN(Cc2cccnc2)c2ncccc2C1.O=C(O)C(F)(F)F.O=C(O)C(F)(F)F.O=C(O)C(F)(F)F | -12.75%
98 | O=C(Cn1cnc2ccccc2c1=O)Nc1cc(C2CC2)n[nH]1 | 0.387%
99 | Cc1cc(N2CCCN(C(=O)CSCC3CC3)CC2)ccn1 | 97.17%
100 | CC(=O)NCC1CCN(C(=O)c2csc(-c3ccc(C)cc3C)n2)CC1 | -1.979%
101 | CCc1cnc(NCc2nc(CSC)no2)nc1 | 19.97%
102 | CCc1nnc2n1CCN(C(=O)c1cc3ccccc3[nH]1)C2 | 108.3%
103 | COc1cccc(OC)c1C(=O)N1CCN(c2ccccc2F)CC1 | -1.098%
104 | CN1CCN(Cc2cccnc2)C2(CCN(Cc3ccoc3)C2)C1=O.O=C(O)C(F)(F)F.O=C(O)C(F)(F)F.O=C(O)C(F)(F)F (stereo not given) | -11.48%
105 | CN(C)Cc1cnc2n1CCN(C(=O)NCc1ccccc1)CC2.O=C(O)C(F)(F)F | -3.612%
106 | COCCN1C[C@@H](C)[C@@]2(COCCN(C(=O)c3cccs3)C2)C1.O=C(O)C(F)(F)F | 3.824%
107 | COc1cc(C)ccc1OCc1nc(C(=O)N2CCC(C)CC2)co1 | -9.42%
108 | CCOC(=O)CNC(=O)C1OC(c2ccccc2)=NN1C(C)=O (stereo not given) | 105.7%
109 | O=C(c1ccoc1)N1C[C@H]2CC[C@@]3(N=C(c4ccccc4)NC3=O)[C@H]2C1 | -13.12%
110 | CC(NCc1nnc2n1CCCC2)c1nc(C(C)(C)C)no1 (stereo not given) | 3.435%
